SMILES strings stand for the structures. For some of these results: Measured potencies and affinities stand elsewhere.

Holding throughout (parameters): scale not given: direction of the effect not stated beside the values
Experiment [1] has as its target Protein translocase subunit SecA (Escherichia coli (strain K12)) (UniProt P10408). Description: Assay to Identify E. coli SecA ATPase Inhibitors. Format: functional. The conditions noted are these: 30 µM.
Experiment [2] addresses T1, Ubiquitin-activating enzyme e1, putative (Leishmania donovani (strain BPK282A1)) (UniProt E9BSI1).
T1 sequence (whole entry): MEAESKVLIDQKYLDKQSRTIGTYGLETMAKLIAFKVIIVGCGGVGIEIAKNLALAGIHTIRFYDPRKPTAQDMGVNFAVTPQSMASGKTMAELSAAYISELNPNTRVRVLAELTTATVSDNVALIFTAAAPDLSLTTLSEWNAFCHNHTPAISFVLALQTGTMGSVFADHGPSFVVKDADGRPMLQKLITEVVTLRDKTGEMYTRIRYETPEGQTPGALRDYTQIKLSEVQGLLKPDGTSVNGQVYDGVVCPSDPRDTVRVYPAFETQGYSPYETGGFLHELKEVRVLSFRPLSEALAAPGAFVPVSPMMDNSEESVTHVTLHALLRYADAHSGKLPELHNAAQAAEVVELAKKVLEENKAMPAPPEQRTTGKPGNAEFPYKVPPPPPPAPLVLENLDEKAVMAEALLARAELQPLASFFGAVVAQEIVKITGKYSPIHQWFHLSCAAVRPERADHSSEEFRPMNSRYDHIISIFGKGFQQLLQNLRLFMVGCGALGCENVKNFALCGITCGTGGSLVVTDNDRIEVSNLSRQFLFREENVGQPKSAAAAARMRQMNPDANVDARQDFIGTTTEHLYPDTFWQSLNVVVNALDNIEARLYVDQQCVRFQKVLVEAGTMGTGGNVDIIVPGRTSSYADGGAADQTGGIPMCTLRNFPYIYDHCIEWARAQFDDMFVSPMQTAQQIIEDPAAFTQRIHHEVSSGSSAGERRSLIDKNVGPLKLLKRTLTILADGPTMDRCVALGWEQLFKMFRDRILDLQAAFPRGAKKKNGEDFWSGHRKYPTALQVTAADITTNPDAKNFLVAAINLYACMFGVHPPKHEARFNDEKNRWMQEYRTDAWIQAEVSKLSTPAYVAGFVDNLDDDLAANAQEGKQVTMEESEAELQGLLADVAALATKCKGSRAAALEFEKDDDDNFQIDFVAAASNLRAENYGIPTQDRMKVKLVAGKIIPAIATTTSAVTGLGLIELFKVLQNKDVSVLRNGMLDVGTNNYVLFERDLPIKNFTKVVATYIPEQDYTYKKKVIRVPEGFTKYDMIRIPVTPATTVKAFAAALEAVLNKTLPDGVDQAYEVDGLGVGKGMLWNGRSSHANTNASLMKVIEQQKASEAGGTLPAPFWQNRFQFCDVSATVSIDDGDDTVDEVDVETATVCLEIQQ
Nature of the experiment: Leishmania donovani Ubiquitin Activating Enzyme (LdE1). As to conditions: 30 µM. Format: functional.

Experiment [3] concerns the target AMP-activated protein kinase, AMPK (Homo sapiens) (UniProt P54646+O43741+P54619+Q9UGJ0+Q9Y478+Q13131+Q9UGI9). Description: AMP-dependent Kinase enzyme assay. An in vitro enzyme assay that detects ADP turnover that is directly proportional to AMPK activity. This uses naive AMPK that is activated during the assay with MK-8722. As to conditions: 30 µM. Format: functional.

Experiment [4] has as its target Sialic acid-binding Ig-like lectin 9 (Homo sapiens) (UniProt Q9Y336). Description: Hs-Siglec9 ALPHAscreen SOP 20170721. The conditions noted are these: 10 µM.
The subject of a further experiment is Trypanosoma cruzi. Nature of the experiment: Trypanosoma cruzi phosphomannomutase and mannose-1-phosphate guanylyltransferase assay. Format: functional. The conditions noted are these: 10 µM.
In experiment [5] the target is T2, Arginase-2, mitochondrial (Homo sapiens) (UniProt P78540).
T2 sequence (whole entry): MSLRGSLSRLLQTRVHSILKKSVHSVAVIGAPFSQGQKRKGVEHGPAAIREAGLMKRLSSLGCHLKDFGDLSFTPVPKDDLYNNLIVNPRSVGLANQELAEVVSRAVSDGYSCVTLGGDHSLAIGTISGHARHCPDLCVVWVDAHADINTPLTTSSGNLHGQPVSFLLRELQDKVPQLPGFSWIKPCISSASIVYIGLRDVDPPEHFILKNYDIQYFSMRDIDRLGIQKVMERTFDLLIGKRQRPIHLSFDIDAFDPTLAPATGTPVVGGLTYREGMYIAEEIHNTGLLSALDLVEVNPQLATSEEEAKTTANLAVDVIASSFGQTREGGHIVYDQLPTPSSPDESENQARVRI
Nature of the experiment: in vitro enzyme assay to detect the production of urea directly proportional to the activity of Arginase II. Also: in the data most compounds retested in dose-response had high values. Format: functional. The conditions noted are these: 33.3 µM.

The target in experiment [6] is T3, Proteasome subunit beta (Trypanosoma cruzi) (UniProt O96673).
T3 sequence (whole entry): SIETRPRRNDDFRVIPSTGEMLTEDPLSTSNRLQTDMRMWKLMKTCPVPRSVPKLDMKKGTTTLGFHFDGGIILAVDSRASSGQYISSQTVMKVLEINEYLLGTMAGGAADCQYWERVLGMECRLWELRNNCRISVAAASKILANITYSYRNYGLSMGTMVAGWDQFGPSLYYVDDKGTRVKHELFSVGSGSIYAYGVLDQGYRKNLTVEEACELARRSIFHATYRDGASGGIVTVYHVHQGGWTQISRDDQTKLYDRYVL
Description: Trypanosoma cruzi proteasome chymotrypsin-like activity (TcProtChymo) assay. Also: in the data most compounds retested in dose-response had high values. Format: functional. As to conditions: 9.37 µM.

The species named for a further experiment is Homo sapiens. Description: To identify inhibition of the IFN signalling (Jak-Stat) pathway via expression of an eGFP reporter gene under the control of an IFN-stimulated response element (ISRE) containing MxA promoter. Format: functional. The conditions noted are these: 30 µM. In general terms: Reporter assays use an easily measured gene product as a stand-in for the process of interest.

The target in experiment [7] is T4, Tyrosyl-tRNA synthetase, putative (Trypanosoma cruzi (strain CL Brener)) (UniProt Q4DSP6).
T4 sequence (whole entry): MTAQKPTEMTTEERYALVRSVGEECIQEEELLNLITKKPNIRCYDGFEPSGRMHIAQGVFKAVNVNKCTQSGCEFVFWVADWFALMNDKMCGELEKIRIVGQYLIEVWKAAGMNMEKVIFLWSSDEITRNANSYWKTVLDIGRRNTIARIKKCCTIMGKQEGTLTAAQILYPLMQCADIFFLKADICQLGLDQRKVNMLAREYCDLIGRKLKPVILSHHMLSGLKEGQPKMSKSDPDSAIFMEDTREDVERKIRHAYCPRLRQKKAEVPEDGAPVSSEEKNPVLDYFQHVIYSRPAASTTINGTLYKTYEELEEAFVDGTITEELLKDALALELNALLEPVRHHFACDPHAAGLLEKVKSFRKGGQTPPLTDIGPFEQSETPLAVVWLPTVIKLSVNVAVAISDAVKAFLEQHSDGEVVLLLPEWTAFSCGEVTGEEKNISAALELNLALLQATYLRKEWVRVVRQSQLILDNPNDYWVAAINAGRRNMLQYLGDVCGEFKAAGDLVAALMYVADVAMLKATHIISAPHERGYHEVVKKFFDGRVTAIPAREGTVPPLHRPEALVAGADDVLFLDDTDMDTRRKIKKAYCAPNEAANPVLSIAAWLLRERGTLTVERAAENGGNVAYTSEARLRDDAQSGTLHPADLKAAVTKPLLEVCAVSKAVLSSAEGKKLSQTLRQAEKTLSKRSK
Nature of the experiment: Trypanosoma cruzi tyrosyl tRNA synthetase (TcYRS) _High Tyrosine SOP. Also: in the data most compounds retested in dose-response had high values. Format: functional. As to conditions: 30 µM.

Experiment [8] deals with T4, Tyrosyl-tRNA synthetase, putative (Trypanosoma cruzi (strain CL Brener)). Description: Trypanosoma cruzi tyrosyl tRNA synthetase (TcYRS) SOP. Format: functional. The conditions noted are these: 30 µM.
In experiment [9] the target is Chromo domain-containing protein 1 (Saccharomyces cerevisiae (strain ATCC 204508 / S288c) (Baker's yeast)) (UniProt P32657). Description: ScCHD-1 Enzyme Inhibition Assay. Also: in the data most compounds retested in dose-response had high values. Format: functional. The conditions noted are these: 30 µM.
Chromo domain-containing protein 1 (Saccharomyces cerevisiae (strain ATCC 204508 / S288c) (Baker's yeast)), sequence (P32657 whole entry, the tested form may be a part): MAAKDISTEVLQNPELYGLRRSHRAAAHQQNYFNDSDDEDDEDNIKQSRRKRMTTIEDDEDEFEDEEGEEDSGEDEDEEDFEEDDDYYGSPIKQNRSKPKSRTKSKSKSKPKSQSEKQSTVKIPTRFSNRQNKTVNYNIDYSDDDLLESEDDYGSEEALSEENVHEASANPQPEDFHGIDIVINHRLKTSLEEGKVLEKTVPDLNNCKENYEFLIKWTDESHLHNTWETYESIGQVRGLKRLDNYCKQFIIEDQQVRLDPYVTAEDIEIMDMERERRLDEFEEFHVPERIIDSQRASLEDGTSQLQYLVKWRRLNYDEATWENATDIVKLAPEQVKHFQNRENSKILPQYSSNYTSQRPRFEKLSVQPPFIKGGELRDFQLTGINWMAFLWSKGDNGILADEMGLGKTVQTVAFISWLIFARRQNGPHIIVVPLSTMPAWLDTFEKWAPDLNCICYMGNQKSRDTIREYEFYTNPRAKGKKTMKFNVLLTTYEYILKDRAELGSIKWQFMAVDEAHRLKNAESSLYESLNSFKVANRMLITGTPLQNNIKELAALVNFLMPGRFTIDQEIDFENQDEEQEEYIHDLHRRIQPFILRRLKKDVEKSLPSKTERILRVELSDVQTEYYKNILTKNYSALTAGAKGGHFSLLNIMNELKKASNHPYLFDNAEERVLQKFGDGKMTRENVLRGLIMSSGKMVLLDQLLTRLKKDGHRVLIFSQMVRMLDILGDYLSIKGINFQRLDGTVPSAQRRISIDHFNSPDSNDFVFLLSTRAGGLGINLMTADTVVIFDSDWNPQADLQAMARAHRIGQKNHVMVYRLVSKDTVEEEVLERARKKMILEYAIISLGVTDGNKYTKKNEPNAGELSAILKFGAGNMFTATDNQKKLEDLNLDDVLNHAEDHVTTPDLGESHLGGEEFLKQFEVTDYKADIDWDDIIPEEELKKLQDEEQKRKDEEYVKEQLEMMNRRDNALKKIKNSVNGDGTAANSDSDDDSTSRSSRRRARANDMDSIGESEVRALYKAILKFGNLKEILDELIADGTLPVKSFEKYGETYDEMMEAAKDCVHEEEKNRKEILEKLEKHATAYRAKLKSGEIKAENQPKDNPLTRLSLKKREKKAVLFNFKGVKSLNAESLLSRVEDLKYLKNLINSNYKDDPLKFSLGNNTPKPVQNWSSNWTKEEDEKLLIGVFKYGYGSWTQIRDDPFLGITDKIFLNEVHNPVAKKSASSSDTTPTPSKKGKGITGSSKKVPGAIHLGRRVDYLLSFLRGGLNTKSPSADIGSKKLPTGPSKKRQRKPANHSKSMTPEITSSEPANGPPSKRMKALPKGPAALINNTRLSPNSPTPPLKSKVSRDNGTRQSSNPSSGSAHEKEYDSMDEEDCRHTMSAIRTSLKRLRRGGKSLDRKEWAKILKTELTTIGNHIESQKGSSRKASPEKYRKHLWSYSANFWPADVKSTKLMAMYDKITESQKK

Sialic acid-binding Ig-like lectin 9 (Homo sapiens), sequence (Q9Y336 whole entry): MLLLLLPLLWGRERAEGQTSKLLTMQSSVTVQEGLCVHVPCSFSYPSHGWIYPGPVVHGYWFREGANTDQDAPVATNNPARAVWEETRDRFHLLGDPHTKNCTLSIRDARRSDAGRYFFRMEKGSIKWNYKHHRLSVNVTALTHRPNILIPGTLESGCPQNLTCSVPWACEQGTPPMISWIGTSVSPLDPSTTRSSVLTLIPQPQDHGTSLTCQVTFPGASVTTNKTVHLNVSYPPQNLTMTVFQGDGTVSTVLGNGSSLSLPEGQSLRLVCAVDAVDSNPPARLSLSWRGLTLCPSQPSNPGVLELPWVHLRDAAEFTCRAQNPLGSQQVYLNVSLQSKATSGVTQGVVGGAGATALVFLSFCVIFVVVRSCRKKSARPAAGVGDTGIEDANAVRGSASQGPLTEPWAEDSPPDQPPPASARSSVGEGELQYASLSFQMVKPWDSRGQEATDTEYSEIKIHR
Protein translocase subunit SecA (Escherichia coli (strain K12)), sequence (P10408 whole entry): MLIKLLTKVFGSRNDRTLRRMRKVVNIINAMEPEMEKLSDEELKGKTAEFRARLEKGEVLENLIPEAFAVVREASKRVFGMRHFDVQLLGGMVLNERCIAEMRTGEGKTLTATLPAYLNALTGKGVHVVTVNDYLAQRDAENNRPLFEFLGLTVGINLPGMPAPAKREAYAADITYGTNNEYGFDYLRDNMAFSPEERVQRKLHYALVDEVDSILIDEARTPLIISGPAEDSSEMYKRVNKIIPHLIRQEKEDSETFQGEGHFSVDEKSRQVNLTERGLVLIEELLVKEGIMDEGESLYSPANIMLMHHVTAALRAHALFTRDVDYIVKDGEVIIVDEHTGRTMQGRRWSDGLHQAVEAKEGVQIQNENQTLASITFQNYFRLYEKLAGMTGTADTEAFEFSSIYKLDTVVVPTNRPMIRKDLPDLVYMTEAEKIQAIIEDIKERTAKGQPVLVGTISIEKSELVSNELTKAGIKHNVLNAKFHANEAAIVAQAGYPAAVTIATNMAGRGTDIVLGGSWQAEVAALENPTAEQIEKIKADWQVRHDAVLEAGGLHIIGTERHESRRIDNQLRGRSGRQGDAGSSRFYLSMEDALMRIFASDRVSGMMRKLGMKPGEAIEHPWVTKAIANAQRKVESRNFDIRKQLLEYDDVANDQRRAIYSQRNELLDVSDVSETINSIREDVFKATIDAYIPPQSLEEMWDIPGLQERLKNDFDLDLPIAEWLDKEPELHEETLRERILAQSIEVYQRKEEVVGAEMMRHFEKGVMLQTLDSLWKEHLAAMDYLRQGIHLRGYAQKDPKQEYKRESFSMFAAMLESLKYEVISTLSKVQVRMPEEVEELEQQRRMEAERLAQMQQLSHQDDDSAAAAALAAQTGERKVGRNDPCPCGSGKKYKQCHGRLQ

For the compound `Cc1cccc(N2CCC(NC(=O)CCCc3cccs3)CC2)n1`, the Percent Effect is -3.35% in experiment [1]; 11% in [2]; 0.158% in experiment [3]; 5.32% in experiment [4]; 5.49% in the experiment on Trypanosoma cruzi; 6.82% in [5]. In addition, the Percent Effect in experiment [6] came out at 9.94%; in the experiment listed under Homo sapiens, 4.54%; in experiment [7], 5.38%; in experiment [8], 12.5%; in [9], 2.88%.

Take `CS(=O)(=O)NCCCN1CCCC1Cc1ccccc1` (stereo unspecified): the Percent Effect was -4.3% in experiment [1]; 0% in experiment [2]; -5.49% in [3]; 11.9% in [4]; 3.49% in the experiment with Trypanosoma cruzi; -3.42% in [5]. The Percent Effect in experiment [6] is 9.09%; in the experiment listed under Homo sapiens, 13%; in [7] it was 5.42%; in experiment [8], 16.5%; in experiment [9], -3.37%.

On to `COc1cccc(C2CCCN2Cc2nc3c(cnn3C)c(=O)[nH]2)c1` (stereo unspecified), for which the Percent Effect is -0.893% in experiment [1]; 22.8% in experiment [2]; 2.53% in experiment [3]; -5.13% in experiment [4]; 0.661% in the experiment on Trypanosoma cruzi; 3.8% in experiment [5]. Further, the Percent Effect in experiment [6] is 14.2%; in the experiment listed under Homo sapiens it was 17.2%; in experiment [7] it was 6.4%; in experiment [8] it was 24.1%; in experiment [9], -5.39%.

Turning to `Cc1cc(C)n(CC(=O)NC(Cc2ccsc2)c2ccccn2)c(=O)n1` (stereo unspecified), the Percent Effect was -10.3% in experiment [1]; 12.2% in experiment [2]; -6.03% in [3]; 12.5% in experiment [4]; 8.5% with Trypanosoma cruzi; -4.87% in experiment [5]. Besides, the Percent Effect in experiment [6] is 9.2%; in the experiment listed under Homo sapiens it was -8.13%; in experiment [7] it was 5.38%; in [8], 11.7%; in [9], -22.9%.

As to `COc1cccc2c1OCC(NC(=O)NCc1cccs1)C2` (stereo unspecified), the Percent Effect was -7.48% in experiment [1]; 15.8% in experiment [2]; 0.286% in experiment [3]; 9.16% in experiment [4]; 0.876% in the experiment on Trypanosoma cruzi; -2.37% in experiment [5]. Besides, the Percent Effect in experiment [6] is 9.11%; in the experiment listed under Homo sapiens, 5.73%; in [7], 4.25%; in experiment [8] it was 13%; in experiment [9] it was -6.35%.

With `CC1CCCN(C(=O)c2csc(S(N)(=O)=O)c2)CC1` (stereo unspecified), the Percent Effect in [1] is -6.52%; in experiment [2] it was 2.7%; in [3], 1.27%; in experiment [4], -1.52%; in the experiment with Trypanosoma cruzi, -6.75%; in experiment [5], 0.248%. Moreover, the Percent Effect in [6] was -0.944%; in the experiment filed under Homo sapiens, -3.67%; in [7], 4.3%; in experiment [8], 6.17%; in experiment [9], -0.416%.

Regarding `CN(Cc1ncc(-c2ccccc2)o1)CC1CCCN1c1cccnn1` (stereo unspecified), the Percent Effect in experiment [1] is -0.973%; in experiment [2] it was -26%; in experiment [3], 3.71%; in experiment [4] it was 2.54%; with Trypanosoma cruzi, 7.74%; in [5] it was -1.9%. Further, the Percent Effect is 1.54% in experiment [6]; -9.54% in the experiment filed under Homo sapiens; 2.86% in experiment [7]; 9.41% in experiment [8]; -9.3% in experiment [9].

For `O=C(NC1CCCC1)[C@@H]1CN(Cc2nccs2)C[C@H]2OCC[C@H]21`, the Percent Effect in experiment [1] is -5.51%; in experiment [2] it was 2.67%; in experiment [3] it was -3.12%; in experiment [4], -3.59%; in the experiment on Trypanosoma cruzi it was -1.77%; in experiment [5] it was 1.63%. Besides, the Percent Effect in experiment [6] is -3.26%; in the experiment filed under Homo sapiens, 21.4%; in [7], 3.19%; in experiment [8], -3.85%; in [9], 7.18%.

As for `Cc1nc(-c2ccc(Cl)s2)sc1C(=O)NCCS(N)(=O)=O`, the Percent Effect in experiment [1] is -5.36%; in [2] it was 10.8%; in [3] it was 20%; in [4], 14.1%; in the experiment on Trypanosoma cruzi, -1.95%; in experiment [5], 2.4%. The Percent Effect in experiment [6] is 9.34%; in the experiment listed under Homo sapiens, 6.3%; in experiment [7] it was 5.94%; in experiment [8] it was 13.4%; in experiment [9], 0.478%.

For the compound `Cc1cnn(CC2CCCN2C(=O)c2ccc3cc[nH]c3c2)c1` (stereo unspecified), the Percent Effect in experiment [1] was -1.42%; in [2], 1.27%; in [3] it was 3.59%; in [4], 1.53%; with Trypanosoma cruzi, -1.33%; in experiment [5] it was 1.5%. In addition, the Percent Effect is 2.4% in experiment [6]; 13.8% in the experiment listed under Homo sapiens; 0% in [7]; 5.06% in experiment [8]; -8.72% in experiment [9].

Take `O=C(NCCc1c[nH]cn1)c1ccc2c(c1)C(=O)N(C1CC1)C2=O`: the Percent Effect is -0.201% in experiment [1]; 1.33% in experiment [2]; 5.05% in experiment [3]; 2.3% in experiment [4]; -8.64% in the experiment with Trypanosoma cruzi; 0.176% in experiment [5]. Further, the Percent Effect is 11.7% in experiment [6]; -8.34% in the experiment filed under Homo sapiens; 6.35% in experiment [7]; 7.69% in experiment [8]; -4.66% in experiment [9].

The values above are taken from ChEMBL document CHEMBL3988442, “University of Dundee, Small-Polar-MMV Screening Library” (2021).
